KB-V1 MDR tox = KB-V1 MDR subline cytotoxicity. 400,000 compounds, 3.4% hits. Potency, µM (top dose mostly 46.1 µM), most hits filed as cytotoxic. AID 1347076. KB-V1 MDR cells viability, CellTiter-Glo, 72 h; further: potency means the concentration at half of the fitted maximal effect; on the % scale 0 is the no-effect control and ±100 the full control effect; nearly all actives have a fitted effect of over 60% in size
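Drug-selected KB-V1 cells, grown in DMEM lacking phenol red with 10% FBS, receive compound titrations; after three days at 37 degrees C, surviving cell ATP is quantified by CellTiter-Glo luminescence and responses normalized and curve-fitted.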
MCF10A rereplic = induces DNA re-replication in MCF 10a normal breast cells | MCF 10A DNA re-replication, Hoechst nuclear intensity, 48 h | AID 624296 | Potency, µM (top dose mostly 46.1 µM), without a hit: at the top dose activity, positive = re-replication, actives largely listed as activators | 350,000 compounds, 2.9% hits; further: potency means the concentration at half of the fitted maximal effect; % of control where 0% means no effect; nearly all actives have a fitted effect of over 50% in size
SW480 rereplic = inducers of DNA re-replication in SW480 colon cancer cells | Potency, µM (doses to about 46.1 µM), for the others: top-dose re-replication activation, usual class: activators | AID 624297 | 340,000 compounds, 1.8% hits | SW480 DNA re-replication, Hoechst DNA content imaging, 48 h; further: potency means the concentration at half of the fitted maximal effect; % of control where 0% means no effect; nearly all actives have a fitted effect of over 55% in size
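Cells (250 per well) received 23 nL compound or DMSO by pin tool and were kept 48 hr at 37 C, 5% CO2. Nuclei were then stained with Hoechst for 40 min and scanned for DNA content.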
KB-3-1 cytotox = KB-3-1 parental cell cytotoxicity. 400,000 compounds, 1.4% hits. Potency, µM (series often up to 46.1 µM), hits mostly cytotoxic. KB-3-1 viability, CellTiter-Glo ATP luminescence, 72 h; further: potency means the concentration at half of the fitted maximal effect; on the % scale 0 is the no-effect control and ±100 the full control effect; nearly all actives have a fitted effect of over 60% in size
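Parental KB-3-1 adenocarcinoma cells in phenol-red-free DMEM with 10% FBS were pin-treated with compounds at several concentrations, incubated 72 h at 37 °C, and viability read by CellTiter-Glo luminescence; concentration-effect curves were fitted after normalization.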
IL1B secr inh = inhibitors of inflammasome signaling (IL-1 beta secretion); THP-1 LPS/ATP IL-1B secretion, AlphaLISA, 16 h; stronger effect = lower value; activity change, % at 57.5 µM; 360,000 compounds, 4.7% hits; in the data active means activity change below about -50%; inconclusive means mostly about -30% to -49%; further: on the % scale 0 is the no-effect control and ±100 the full control effect
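THP-1 cells pretreated 1 hr with compounds (up to 57.5 uM final), then stimulated with LPS (250 ng/mL final) plus ATP (1.25 mM final); secreted IL-1B measured by AlphaLISA after 16 hr, decreased signal indicating inhibition.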
Active calls of the source: *; i = inactive; ? = inconclusive; / = no result shown; ! = not active in a repeat; [ ] = another dose, or the depositor's remark. Sampled rows, rich in hits. Any-hit rate of the full collection: about 9.9%. Unless noted, the call rests on the fitted dose curve; in most records, active means well fitted curve in the direction sought with a large enough effect; inconclusive means small, poorly fitted or top-dose-only effect, or another doubt; inactive means no such curve, though single readings can be large; an effect the other way counts as inactive or inconclusive.

SMILES	KB-V1 MDR tox	MCF10A rereplic	SW480 rereplic	KB-3-1 cytotox	IL1B secr inh
O=C(Nc1ccc2ccccc2c1)Nc1nnc(-c2ccc(Cl)cc2Cl)s1	i	/	/	i	/
COc1cc(/C=C/C(=O)c2ccc3c(c2)OCCO3)cc(Br)c1OCC(=O)N(C)C	2.3µM*	?	4.6µM*	5.2µM*	-104*
CCc1ccc(Nc2ncc3c(n2)CC(c2ccc(OC)cc2)CC3=O)cc1 (centres undefined)	i	18µM*	21µM*	?	15
CN(c1cccc(Cl)c1)S(=O)(=O)c1cccc(C(=O)Nc2nc3ccccc3[nH]2)c1	?	8.2µM*	?	15µM*	-62*
C=CCN1C(=O)S/C(=C/c2ccc(Sc3nc4ccccc4[nH]3)o2)C1=O	3.7µM*	?	22%	?	-28
N#Cc1cccc(NC(=O)c2cc(C3CCCCN3C(=O)c3cccs3)on2)c1 (centres undefined)	i	/	/	i	-14
COc1cccc(Oc2nc(-c3ccncc3)nc3ccccc23)c1	?	18µM*	-6%[9.22 µM]	?	?
O=C(c1ccc(Cl)c(S(=O)(=O)NCc2ccco2)c1)N1CCN(c2ccccc2F)CC1	?	?	?	?	3
C=CS(=O)(=O)N(Cc1ccccc1)[C@H](CO)CC(C)C	i	9%	8%	?	-60*
COc1ccc(S(=O)(=O)N2N=C(C)Oc3ccccc3C2=O)cc1	3.7µM*	7.9µM*	4µM*	4.6µM*	42
CCCc1nnc(NC(=O)c2nc(S(=O)(=O)Cc3cccc(C)c3)ncc2Cl)s1	i	?	?	i	?
COc1ccc(O)c(/C=N/NC(=O)c2ccc(N3CCCC3=O)cc2)c1	i	11%	2.3µM*	?	13
Cc1c(SCCO)c(=O)[nH]c2cc3c(cc12)OCO3	?	-1%	-4%	i	-1
COc1ccc(OC)c(NC(=O)Cc2csc(NC(=O)Nc3ccccc3OC)n2)c1	?	?	1%	i	9
S=C(Nc1ccc(Br)cc1Cl)N1CCCC1	/	0%	-2%	/	9
CCC(=O)N(c1nnc(SCC(=O)Nc2ccc(N3CCOCC3)cc2)s1)C1CC1	i	2%	7%	i	3
COc1cccc(NC(=O)Nc2cc(Cl)ccc2C)c1	?	-11%	-6%	i	-76*
COc1ccccc1N1CCN(C(=O)C2CCCN(S(=O)(=O)c3ccc4c(c3)oc(=O)n4C)C2)CC1 (centres undefined)	?	21%	-5%	10µM*!	4
Clc1ccc(-c2cc3ccccc3[nH]2)cc1	i	17%	11%	i	-5
CC(=O)OCC(=O)C1(O)CCC2C3CCC4=CC(=O)CCC4(C)C3C(O)CC21C (centres undefined)	i	-3%	?	i	?
Cc1cccnc1NC(=O)NC(=O)c1ccc(C(C)(C)C)s1	i	0%	2%	i	-13
Cc1csc2nc(O)c(C(=O)NCCCc3ccccc3)c(=O)n12	16µM*	1%	-1%	?	8
CNC(=O)COC(=O)/C=C/c1cn(-c2ccccc2)nc1-c1ccc2c(c1)OCCO2	i	-7%	-5%	i	0
O=C(C[N+]1(CCc2ccccc2)CCOCC1)c1ccccc1	i	/	/	i	/
CSc1nc2cc(S(=O)(=O)N3CCCCC3)ccc2s1	15µM*	7%	10%	?	-17
SMILES	KB-V1 MDR tox	MCF10A rereplic	SW480 rereplic	KB-3-1 cytotox	IL1B secr inh
CN(c1ccccc1)c1ccc(/C=C/[N+](=O)[O-])cc1	i	7.3µM*	21µM*	?	-107*
COc1ccc(CN2CCN(S(=O)(=O)c3ccc(F)cc3)CC2)c(OC)c1OC	?	?	-2%	i	20
CCC(=O)N1Cc2cc(C(=O)Nc3nccs3)nc(-c3cccc(-c4ccccc4OC)c3)c2[C@@H]1CCO	23µM*	/	/	i	-4
NC(N)=NN=C1c2ccccc2-c2ccccc21	i	14%	3%	i	-64*
CCCCn1nc(C(=O)NCC(c2cccs2)N2CCOCC2)c2ccccc2c1=O (centres undefined)	?	7%	-36%	?	6
CCOC(=O)C1CCN(CC(C)(C)NS(=O)(=O)c2ccc(Cl)cc2)CC1	i	15µM*	10%	i	5
CCN1CCN(Cc2ccc(NC(=O)c3cc(NC(=O)C(=O)c4c[nH]c5ccccc45)cc(OC)c3)cc2C(F)(F)F)CC1	?	?	?	?	-80*
Cc1cccc(C)c1N=C1NN=C(c2ccccc2F)CS1	18µM*	6%	/	?	0
COc1cc(NC(=O)Cn2cc(C(=O)c3ccc(F)cc3)c(=O)c3ccc(C)nc32)cc(OC)c1	i	/	/	i	/
O=C(NC(=S)N1CCN(C(c2ccccc2)c2ccccc2)CC1)c1ccc(S(=O)(=O)N2CCOCC2)cc1	21µM*	12%	2%	i	-3
Cc1ccc2c(c1)[nH]c1c(N3CCN(Cc4ccccc4)CC3)ncnc12	?	?	?	?	-98*
Cc1cc(C(=O)OCC(=O)Nc2ccc(F)cc2F)c(C)o1	i	-5%	-8%	i	-55*
NS(=O)(=O)c1ccc(CCNCc2ccccc2OCc2ccc(Cl)cc2)cc1	i	?	-1%	?	-81*
NC(=O)C(C(=O)/C=C/c1ccc(Cl)cc1)=C1SCCS1	6.5µM*	?	12%	?	-99*
COc1cc2c(cc1OC)C(C)N(C(=O)c1cc3c(C)cc(C)cc3[nH]1)CC2 (centres undefined)	?	?	?	?	-81*
Cc1cccn2c(=O)c(C=O)c(Sc3ncccn3)nc12	i	?	12%	i	-65*
Cc1nn(-c2ccccc2)c(-n2cccc2)c1C(=O)NCCc1ccc(Cl)cc1	?	/	/	i	/
Cc1ccc(Nc2nc(N3CCOCC3)nc(N3CCOCC3)n2)cc1C	i	?	-8%	i	-60*
O=C(CSc1n[nH]c(-c2ccncc2)n1)Nc1ccc(Cl)c(C(=O)O)c1	i	-4%	-19%	i	10
COC(=O)c1ccc(SCC(=O)N2CCC(C)CC2)c([N+](=O)[O-])c1	15µM*	4%	-31%	i	20
CCC(c1nnnn1-c1ccc(OC)cc1)N1CCN(C/C=C/c2ccccc2)CC1 (centres undefined)	i	/	/	i	?
CCCCC[C@@H]1[C@H]2[C@H]3C(=O)N(c4ccccc4)C(=O)[C@H]3CC(=O)[C@H]2[C@H](c2ccccc2)N1S(=O)(=O)c1ccc(C)cc1	i	/	/	i	12
CC(=O)N1CCC2(CC1)CC(=O)c1cc(OCC(=O)NCc3ccco3)ccc1O2	i	?	-4%	i	1
CCOc1cc(/C=N\Nc2ccc([N+](=O)[O-])cc2)ccc1OCC(=O)Nc1ccc(C)c(C)c1	i	16µM*	?	i	87

Screening data: PubChem BioAssay, National Center for Advancing Translational Sciences (NCATS)
